# Source: PubChem BioAssay
# Values joined by “and” are separate entries in the source; they are usually repeats but may differ in a detail not shown here. Equal values may be shown once. Active and inactive are the calls of the source.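 The calls were made as follows, unless noted: active = mean z-score across replicates of 1.96 or higher in either the MELAS or the Rieske mutant cell line; inactive = the rest.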
# Columns and labels:
# [1] = P. berghei load reduction in hepatocytes – cell-based, HepG2, luciferase luminescence, HepG2 viability, primary screen (AID 624349; in the data active = parasite load remaining mostly below about 12%, no sharp cut-off; inactive = mostly above about 10%;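 also: 100% = mean of DMSO negative control wells on the same plate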); conditions: P. berghei liver stage in HepG2, luciferase luminescence, concentration not given here; parasite load remaining: stronger effect = lower value; viability: measured here: HepG2 viability without parasites
# [2] = Wnt pathway potentiators raising nuclear beta-catenin – imaging, WNT3A-conditioned medium, mouse C2C12, NPC library, primary screen (AID 1117326; in the data active = nuclear beta-catenin stimulation mostly above about 4.2%, no sharp cut-off; inactive = mostly below about 10%); conditions: stronger effect = higher value
# [3] = stimulators of insulin release from INS-1E, primary screen, cell-based, 5 mM glucose, NPC library (AID 1117329;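 active = compound raises insulin release from rat beta cells at 5 mM glucose, no numeric limit stated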); conditions: rat INS-1E insulin secretion, at 10 µM, stronger effect = higher value
# [4] = growth inhibition of GSK3B-pretreated HCT116 cells – cell-based, CellTiter-Glo, 0.2 to 20 µM (AID 1117336;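 active = compounds lowering colon cancer cell viability after pretreatment blocking the GSK3B kinase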); conditions: HCT116 viability after GSK3B inhibitor, at 20 µM, stronger effect = higher value
# [5] = inhibition of endothelial tube formation, primary screen, imaging, VEGF stimulated, CD31 staining, tube area, NPC library (AID 1117340;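 active = compound that reduces growth-factor-driven endothelial tube area in a mixed cell culture, no cutoff stated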); conditions: VEGF-stimulated ADSC/ECFC co-culture, at 10 µM, stronger effect = higher value
# [6] = GLP1 release stimulators, primary, NCI-H716, NPC library (AID 1117341;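 active = compound raises GLP1 secretion from the human gut endocrine cells, with no numeric limit stated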); conditions: NCI-H716 cells, at 10 µM, stronger effect = higher value
# [7] = HCT116 colon cancer cell growth inhibition, primary screen, CellTiter-Glo luminescence, NPC library (AID 1117342;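 active = compounds that lower survival of HCT116 colon cancer cells in the luminescence readout, no numeric limit stated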); conditions: at 20 µM (top of the series)
# [8] = reduced SW480 viability measured with CellTiter-Glo, NPC library, primary (AID 1117343;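 active = compounds that lower viability of the colon cancer cells in the luminescence readout, with no numeric limit stated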); conditions: CellTiter-Glo luminescence; at 20 µM (top of the series) unless noted
# [9] = NPC library primary testing for decreased DLD-1 cell viability via CellTiter-Glo (AID 1117346;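 active = compounds that lower survival of DLD-1 colon cancer cells in the luminescence readout, no cutoff given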); conditions: DLD-1 viability, CellTiter-Glo luminescence; at 20 µM (top of the series)
# [10] = EMT-state selective cytotoxicity in co-culture – imaging, PC-3E GFP, TEM4-18 mCherry, primary screen (AID 1345086;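 active = compounds killing one labelled cell type while sparing the other, by normalised counts and ratio limits, not self-fluorescent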;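 as to all read-outs here: cells exposed to compound for 72 h before imaging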;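 as to red/green cell ratio (normalised): normalised mesenchymal count divided by normalised epithelial count so high means epithelial killing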); conditions: PC-3E GFP / TEM4-18 mCherry co-culture, imaging cell counts, at 1 µM; for red/green cell ratio (normalised): actives lie on both sides, counts scaled to control wells, 1 = unselective
# [11] = viability loss with induced miR-34 in A549 – imaging, A549 dox-inducible miR-34, nuclei and caspase counts, primary screen (AID 1347080;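 active = compounds whose cell count with miR-34 switched on is under 0.7 times the count with it off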); conditions: A549 miR-34 inducible, Hoechst nuclei count, 48 h
# [12] = MELAS cybrid and Rieske KO viability enhancers – cell-based, MELAS cybrids, Rieske KO mouse fibroblasts, CellTiter-Glo, primary screen (AID 1508586); conditions: low glucose;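 also: z relative to plate mean and SD of compound and empty wells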
# [13] = target: NAD(+) hydrolase SARM1 (Homo sapiens) (UniProt Q6SZW1); experiment: blocking NAD cleavage by SARM1 SAM-TIR – cell lysate, NAD-Glo luminescence (AID 1508614;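 active = compound whose remaining NAD level is above about 45 nM, limit read from the data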;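 also: higher remaining NAD means stronger inhibition of SARM1 NADase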); conditions: SAM-TIR HEK293T lysate NADase, at 1 µM, stronger effect = higher value
# [14] = compounds altering viability of human ES cells (AID 493140; call rule not given here;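 also: cells exposed to compounds for four days before counting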); conditions: human embryonic stem cell survival screen; stronger effect = higher value
# [15] = measured here: epithelial PC-3E GFP cell survival
# [16] = measured here: mesenchymal TEM4-18 mCherry cell survival
# [17] = stronger effect = lower value, cell number ratio, induced over uninduced
# [18] = measured here: relative caspase fold change +Dox/-Dox
# [19] = measured here: total cells with miR-34 induction, stronger effect = lower value
# [20] = measured here: total cells without miR-34 induction
# [21] = MELAS cybrid survival, CellTiter-Glo 48 h, stronger effect = higher value
# [22] = Rieske KO mouse fibroblast survival, CellTiter-Glo 72 h
# NAD(+) hydrolase SARM1 (Homo sapiens), sequence (Q6SZW1 whole entry, looked up): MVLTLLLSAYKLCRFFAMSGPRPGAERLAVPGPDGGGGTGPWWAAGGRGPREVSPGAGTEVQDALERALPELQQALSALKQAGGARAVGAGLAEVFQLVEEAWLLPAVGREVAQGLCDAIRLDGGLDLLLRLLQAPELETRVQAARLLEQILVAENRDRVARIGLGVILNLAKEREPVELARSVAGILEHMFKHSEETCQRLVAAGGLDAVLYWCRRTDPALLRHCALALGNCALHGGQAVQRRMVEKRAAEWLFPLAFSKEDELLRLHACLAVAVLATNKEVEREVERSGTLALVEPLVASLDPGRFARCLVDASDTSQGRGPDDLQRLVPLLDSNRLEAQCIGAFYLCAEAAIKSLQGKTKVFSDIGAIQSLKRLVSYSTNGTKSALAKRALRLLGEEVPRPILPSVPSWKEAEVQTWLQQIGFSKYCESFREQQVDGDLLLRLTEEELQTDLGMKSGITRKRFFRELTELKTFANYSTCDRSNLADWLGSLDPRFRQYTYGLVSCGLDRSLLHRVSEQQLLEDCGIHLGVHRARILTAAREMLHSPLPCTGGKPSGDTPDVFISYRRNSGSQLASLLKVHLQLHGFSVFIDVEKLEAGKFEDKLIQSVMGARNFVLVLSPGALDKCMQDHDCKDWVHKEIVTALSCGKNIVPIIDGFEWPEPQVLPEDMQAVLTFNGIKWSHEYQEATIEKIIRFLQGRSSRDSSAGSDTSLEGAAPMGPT
compound,measurement,setting,value
CC(C(=O)O)c1ccc2c(c1)Cc1cccnc1O2 (stereo unspecified),parasite load remaining,[1],27% (inactive)
same,viability,[1],105%
same,nuclear beta-catenin stimulation,[2]; at 10 µM,0.4% (inactive)
same,nuclear beta-catenin stimulation,"[2]; stimulation, at 2 µM",-0.1%
same,insulin secretion stimulation,[3],4.3% (inactive)
same,viability decrease,[4],-8.3% (inactive)
same,tube area decrease,[5],-14.8% (inactive)
same,GLP1 secretion stimulation,[6],-2.7% (inactive)
same,inhibition of viability,[7],-12% (inactive)
same,viability decrease (inhibition),[8],18.6% (inactive)
same,viability decrease (inhibition),[9],9.3% (inactive)
same,red/green cell ratio (normalised),[10],0.99 (inactive)
same,normalised cell number,[10]; [15],0.91
same,normalised cell number,[10]; [16],0.9
same,fold change,[11]; [17],1 (inactive) and 0.866 (inactive)
same,fold change,[11]; [18],0.334 and 1.75
same,cell count,[11]; [19],3140 and 9560
same,cell count,[11]; [20],3140 and 11000
same,z-score,[12]; [21],-0.199 (inactive) and 0.41 (inactive) and -0.18 (inactive)
same,z-score,[12]; [22],0.0831 and 0.15 and -0.741
same,remaining NAD,[13],10 nM (inactive)
Cc1cccc(C)c1NC(=O)CN1CCN(CCCC(c2ccc(F)cc2)c2ccc(F)cc2)CC1,survival,[14],2.42 (inactive)
same,parasite load remaining,[1],135% (inactive) and 49% (inactive)
same,viability,[1],101% and 79.5%
same,nuclear beta-catenin stimulation,[2]; at 10 µM,4.7% (inactive)
same,nuclear beta-catenin stimulation,"[2]; stimulation, at 2 µM",1.2%
same,insulin secretion stimulation,[3],-1.1% (inactive)
same,viability decrease,[4],99.6% (active)
same,tube area decrease,[5],82.9% (active)
same,GLP1 secretion stimulation,[6],-2.6% (inactive)
same,inhibition of viability,[7],99.7% (active)
same,viability decrease (inhibition),[8],97.6% (active)
same,viability decrease (inhibition),[9],102% (active)
same,red/green cell ratio (normalised),[10],1.02 (inactive)
same,normalised cell number,[10]; [15],1.1
same,normalised cell number,[10]; [16],1.13
same,fold change,[11]; [17],0.884 (inactive)
same,fold change,[11]; [18],1.28
same,cell count,[11]; [19],8280
same,cell count,[11]; [20],9370
same,z-score,[12]; [21],0.335 (inactive)
same,z-score,[12]; [22],0.284
CN1C(=O)CC(C)(c2ccccc2)C1=O (stereo unspecified),nuclear beta-catenin stimulation,[2]; at 10 µM,2.5% (inactive)
same,nuclear beta-catenin stimulation,"[2]; stimulation, at 2 µM",2%
same,insulin secretion stimulation,[3],-0.7% (inactive)
same,viability decrease,[4],-2.5% (inactive)
same,tube area decrease,[5],-16.2% (inactive)
same,GLP1 secretion stimulation,[6],2.6% (inactive)
same,inhibition of viability,[7],8.7% (inactive)
same,viability decrease (inhibition),[8],19.6% (inactive)
same,viability decrease (inhibition),[9],-5.25% (inactive)
same,red/green cell ratio (normalised),[10],1.03 (inactive)
same,normalised cell number,[10]; [15],0.99
same,normalised cell number,[10]; [16],1.02
same,fold change,[11]; [17],0.901 (inactive)
same,fold change,[11]; [18],0.963
same,cell count,[11]; [19],8480
same,cell count,[11]; [20],9410
same,remaining NAD,[13],10 nM (inactive)
CCCCNc1ccc(C(=O)OCCOCCOCCOCCOCCOCCOCCOCCOCCOC)cc1,survival,[14],33.2 (inactive)
same,parasite load remaining,[1],14% (inactive) and 88.5% (inactive)
same,viability,[1],47.7% and 90.2%
same,nuclear beta-catenin stimulation,[2]; at 10 µM,-0.8% (inactive)
same,nuclear beta-catenin stimulation,"[2]; stimulation, at 2 µM",0.5%
same,insulin secretion stimulation,[3],-2.3% (inactive)
same,viability decrease,[4],9.3% (inactive)
same,tube area decrease,[5],4.2% (inactive)
same,GLP1 secretion stimulation,[6],-2.3% (inactive)
same,inhibition of viability,[7],31.5% (inactive)
same,viability decrease (inhibition),[8],13% (active)
same,viability decrease (inhibition),[9],-17.6% (inactive)
same,red/green cell ratio (normalised),[10],1.21 (inactive)
same,normalised cell number,[10]; [15],0.86
same,normalised cell number,[10]; [16],1.04
same,fold change,[11]; [17],0.937 (inactive)
same,fold change,[11]; [18],1.37
same,cell count,[11]; [19],8120
same,cell count,[11]; [20],8660
same,z-score,[12]; [21],-0.167 (inactive)
same,z-score,[12]; [22],0.149
same,remaining NAD,[13],10 nM (inactive)
